Only a sample is shown.
PostGolgi yeast: growth inhibition of a yeast mutant, post-Golgi transport screen; post-Golgi transport phenotypic cell assay; inhibition, % at 10 µM; 98,000 compounds, 0.9% hits; AID 739;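 note: yeast cells grown in 1536-well plates; yeast grown about 18 h at 30C before absorbance read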
CYP2C19 inh: human CYP2C19 inhibition. 96,000 compounds, 21% hits. inhibition, % at 5 µM. CYP2C19 Supersomes, luciferin-H EGE luminescence, 30 min;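 active = CYP2C19 inhibition above a set limit at 5 µM in the primary screen, cut at about 50% in these data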
Target sequence (P33261 whole entry, looked up): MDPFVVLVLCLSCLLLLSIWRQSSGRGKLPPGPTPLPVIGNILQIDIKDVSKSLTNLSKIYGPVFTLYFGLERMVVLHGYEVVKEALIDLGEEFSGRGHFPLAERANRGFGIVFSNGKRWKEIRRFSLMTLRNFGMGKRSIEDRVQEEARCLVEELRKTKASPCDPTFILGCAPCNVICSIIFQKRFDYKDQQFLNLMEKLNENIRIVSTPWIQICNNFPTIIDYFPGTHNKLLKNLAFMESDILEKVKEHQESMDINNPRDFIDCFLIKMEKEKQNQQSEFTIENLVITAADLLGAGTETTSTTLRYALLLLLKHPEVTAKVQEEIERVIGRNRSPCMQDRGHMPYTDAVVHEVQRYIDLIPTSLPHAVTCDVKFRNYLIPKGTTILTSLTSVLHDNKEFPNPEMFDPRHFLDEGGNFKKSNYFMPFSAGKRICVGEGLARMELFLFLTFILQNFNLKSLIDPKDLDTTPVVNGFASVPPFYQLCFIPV
PostGolgi ctrl: yeast control strain growth, post-Golgi counter-screen. efflux-deficient yeast background strain, growth absorbance A615, 16 h. inhibition, % at 10 µM. 98,000 compounds, 5% hits. AID 738
CYP2C9 act: CYP2C9 (human) activation; recombinant CYP2C9, luciferin-H conversion, luminescence; hits give high values; factor 1 = untreated enzyme, 0 = blocked; 96,000 compounds, 1.4% hits; AID 1024; P11712; activation factor at 5 µM;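 active = activation factor of 2 or more for CYP2C9 at a 5 µM dose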
CYP2C9 inh: inhibitors of human CYP2C9. P11712. CYP2C9 Supersomes, luciferin-H conversion, luminescence. inhibition, % at 5 µM. 96,000 compounds, 20% hits;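 active = blocking of liver enzyme CYP2C9 beyond about 50% at 5 µM, limit read from the data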
CYP2C19 act: cytochrome P450 2C19 (human) activation; AID 1025; recombinant CYP2C19, luciferin-H EGE luminescence; hits give high values; 0 = fully inhibited enzyme, 1 = untreated enzyme; 96,000 tested, under 10 active; activation factor at 5 µM;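 active = activation factor of at least 2 at 5 µM in the primary screen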
Numbers stand for hits; 0 = inactive; - = not tested or not shown. Cut-off read from the data, not from the text of the source, unless noted: active = inhibition above about 30%; inactive = the rest.

SMILES	PostGolgi yeast	CYP2C19 inh	PostGolgi ctrl	CYP2C9 act	CYP2C9 inh	CYP2C19 act
CSc1cccc(NS(=O)(=O)c2cccs2)c1	0	0	0	0	0	0
CCOC(=O)C1CCCN(C(=O)C2CCN(S(=O)(=O)c3cccs3)CC2)C1 (centres undefined)	0	75	0	0	64	0
Cc1ccc(C(=O)N/C(=C\c2cccs2)C(=O)NCc2ccncc2)cc1	0	0	0	0	0	0
COC(=O)CC1SC(=O)NC1=Nc1ccc(OC)cc1 (centres undefined)	0	0	0	0	0	0
Cc1ccc(S(=O)(=O)N2CCN(S(=O)(=O)N3CCOCC3)CC2)c(C)c1	0	0	0	0	0	0
O=C(Nc1cccc(-c2cnc3ccccc3n2)c1)c1cccc(NC(=O)c2ccco2)c1	0	69	0	0	75	0
CCOC(=O)Cn1c(=O)oc2cc(S(=O)(=O)N3CCc4ccccc43)ccc21	0	67	0	0	74	0
O=C(CC1C(=O)NCCN1C(=S)Nc1ccccc1)Nc1ccc2c(c1)OCCO2 (centres undefined)	0	0	0	0	59	0
COc1cc(NC(=O)NCc2ccncc2)cc(OC)c1OC	0	62	0	0	67	0
CON=C1CCN(c2ncc(C(F)(F)F)cc2Cl)CC1	0	0	0	0	0	0
c1ccc(OCCCc2nc(-c3cccnc3)no2)cc1	0	64	0	0	0	0
CC1(C)NC(=O)N(CC(O)COc2ccc(-c3ccccc3)cc2)C1=O (centres undefined)	0	0	0	0	0	0
N#Cc1c(N)nc(SCC(=O)C23CC4CC(CC(C4)C2)C3)c(C#N)c1-c1ccc(Cl)cc1	0	0	0	0	0	0
Oc1ccc(C=NCC2COc3ccccc3O2)cc1 (centres undefined)	0	0	0	0	0	0
Cn1c(=O)c2c(nc(OCc3ccc4c(c3)OCO4)n2Cc2ccccc2Cl)n(C)c1=O	0	56.2	0	0	0	0
COc1ccc(NC(=O)Cn2nnc(-c3ccccc3F)n2)cc1Cl	0	0	0	0	0	0
Cc1cc(C)n2nc(S(=O)(=O)NC3CCCCC3)nc2n1	0	0	0	0	0	0
C=CCn1c(SCC(=O)c2ccc(O)c(O)c2)nnc1-c1ccccc1OC	0	75	0	0	0	0
CCOC(=O)c1ccc(N2C(=O)CC(N3CCN(C(=O)c4ccco4)CC3)C2=O)cc1 (centres undefined)	0	0	0	0	0	0
COc1cc(C2CC(=O)c3cnc(N)nc3C2)cc(OC)c1OC (centres undefined)	0	0	0	0	0	0
CCc1nc(N2CCOCC2)c(C#N)c2c1CCCC2	0	78	0	0	0	0
CCOc1ccc(C(CC(=O)O)NC(=O)c2ccco2)cc1OC (centres undefined)	0	0	0	0	0	0
O=C(c1ccccc1)c1cccc(NC(=O)c2ccco2)c1	0	0	38	0	0	0
COc1ccc(OC)c(C(=O)COC(=O)c2ccc(C)o2)c1	0	93	0	0	0	0
[O-][n+]1onc2c1CCc1nnccc1-2	0	0	0	0	0	0
SMILES	PostGolgi yeast	CYP2C19 inh	PostGolgi ctrl	CYP2C9 act	CYP2C9 inh	CYP2C19 act
CCc1ccc(S(=O)(=O)NCCc2csc(-c3ccccc3)n2)s1	0	93	42	0	74	0
CCOc1ccc(S(=O)(=O)N(C)CCO)cc1-c1nc2c(C(C)(C)C)nn(C)c2c(=O)[nH]1	0	63.6	0	0	67.4	0
O=C(Nc1ccccc1)OC(CN1CCCCC1)C(F)(F)F (centres undefined)	0	0	0	0	0	0
COC(=O)Cc1[nH]nc2c1C(c1c[nH]c3ccccc13)C(C#N)=C(N)O2 (centres undefined)	0	52	0	0	0	0
FC(F)(F)c1cccnc1N1CCN(c2ncnc3nc[nH]c23)CC1	0	83	0	0	0	0
CCOc1ccc(OCC)c(NC(=O)CN2CCN(c3cc(C)ccc3C)CC2)c1	0	0	0	0	0	0
CC(C)n1nnnc1SCC(=O)NCc1ccc2c(c1)OCO2	0	0	0	0	0	0
CCOC(=O)c1cc(-c2ccccc2)sc1NC(=S)Nc1cccc(C)n1	0	0	0	0	0	0
Cc1cccc(NC(=O)CCn2ccnc2C)c1	0	62.0	0	0	0	0
O=C1c2ccccc2C(=O)N1n1c(=O)[nH]c2ccccc2c1=O	0	0	0	0	0	0
N#Cc1c(Cl)c(Cl)c2nnc(-c3ccc(Br)cc3)n2c1Cl	0	0	0	0	94	0
CC(C)(C)N1C(=O)c2ccc(C(=O)NCc3ccco3)cc2C1=O	0	0	0	0	0	0
CC1(C)Cc2nc3sc4c(N(CCO)CCO)ncnc4c3cc2CO1	0	0	0	0	0	0
CCN(CC)c1ccc(C(=O)OCC(=O)N2CCN(c3ccccc3)CC2)cc1	0	0	0	0	0	0
Cc1cc(C)n2nc(SCC(=O)c3ccc[nH]3)nc2n1	0	0	0	0	55	0
COc1ccccc1-c1nnc(NC(=O)c2ccccc2F)o1	0	0	0	0	63.7	0
Cn1c(=O)c2c(nc(CN3CCN(c4ccc(F)cc4)CC3)n2Cc2ccccc2F)n(C)c1=O	0	0	0	0	0	0
CCN1CCN(CCCNC(=O)c2cc3sccc3n2CC)CC1	0	0	0	0	0	0
Cc1ccc(NC(=O)OCC(F)(F)C(F)F)cc1NC(=O)OCC(F)(F)C(F)F	0	0	0	0	0	0
Nc1c(S(=O)(=O)c2cccs2)c2nc3ccccc3nc2n1CC1CCCO1 (centres undefined)	0	0	0	0	0	0
N#Cc1cccc(-n2c(-c3ccccc3)nnc2-c2ccccc2)c1C#N	0	89.0	0	0	89.4	0
COc1cc(CNC2CCCC2)cc(OC)c1	0	71	0	0	0	0
Cn1c(=O)c2c(nc(NCc3cccnc3)n2Cc2ccc(Cl)cc2)n(C)c1=O	0	54.1	0	0	70.2	0
CN(C)c1nc2n(c(=S)n1)CCS2	0	0	0	0	0	0
COCCn1nnnc1CN1C2CCCC1CC(NC(C)=O)C2 (centres undefined)	0	0	0	0	0	0
COc1cccc(CNC(=O)C2CCCN(c3nc4ccccc4o3)C2)c1 (centres undefined)	0	0	0	0	0	0
O=C(c1ccco1)N1CCN(Cc2nnnn2CCc2ccccc2)CC1	0	0	0	0	0	0
CCCCSC(=S)N(C)C1CCS(=O)(=O)C1 (centres undefined)	0	0	0	0	0	0

Bioassay records from PubChem BioAssay.
